Molecules are shown by their SMILES. Several values for one entry are separate records, joined by “and”; a condition that tells them apart may be missing. Identical values can stand only once. Results filed as inconclusive are left out. Some structures have more than one record in an assay (separate samples or runs), and their calls can disagree. Activity calls are given as the source filed them. Calls follow the shape of the dose curve; as a rule, active = well fitted curve in the direction sought with a large enough effect in the repeat runs; inconclusive = weak or mixed curves; inactive = no such curve, though single readings can be large; an effect the other way counts as inactive or inconclusive.
% is scaled to controls: 0 for no effect and ±100 for the full control effect.

Chain of Nuclear receptor subfamily 1 group I member 2 (Rattus norvegicus) (Q9R1A7 whole entry, looked up): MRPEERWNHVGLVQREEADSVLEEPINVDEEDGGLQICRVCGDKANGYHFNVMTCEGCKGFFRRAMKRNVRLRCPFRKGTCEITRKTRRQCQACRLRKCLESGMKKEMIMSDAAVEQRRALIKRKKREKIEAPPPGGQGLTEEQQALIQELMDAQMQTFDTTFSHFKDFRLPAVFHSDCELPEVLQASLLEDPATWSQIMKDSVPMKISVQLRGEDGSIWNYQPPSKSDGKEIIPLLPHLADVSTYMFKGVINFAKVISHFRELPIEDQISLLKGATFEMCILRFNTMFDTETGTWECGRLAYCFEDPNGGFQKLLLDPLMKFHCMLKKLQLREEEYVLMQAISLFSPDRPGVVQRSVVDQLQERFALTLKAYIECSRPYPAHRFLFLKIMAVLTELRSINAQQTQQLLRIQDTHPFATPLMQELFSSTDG
Chain of Nuclear receptor subfamily 1 group I member 2 (Homo sapiens) (O75469 whole entry, looked up): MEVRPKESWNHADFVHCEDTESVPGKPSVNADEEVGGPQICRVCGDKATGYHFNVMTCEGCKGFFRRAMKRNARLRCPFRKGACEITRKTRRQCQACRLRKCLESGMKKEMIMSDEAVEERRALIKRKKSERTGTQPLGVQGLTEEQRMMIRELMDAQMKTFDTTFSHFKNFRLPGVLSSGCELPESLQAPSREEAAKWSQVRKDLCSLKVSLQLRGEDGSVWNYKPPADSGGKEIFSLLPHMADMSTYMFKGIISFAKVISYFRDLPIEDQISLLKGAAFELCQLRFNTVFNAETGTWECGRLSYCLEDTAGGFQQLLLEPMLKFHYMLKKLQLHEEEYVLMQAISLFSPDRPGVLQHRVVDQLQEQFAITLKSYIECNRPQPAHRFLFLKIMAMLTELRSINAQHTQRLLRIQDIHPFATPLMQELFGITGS

Tested on in the first assay: not listed separately
The assay can be described thus: Caspase-3/7 induction in HepG2 cells by small molecules, qHTS cell viability counter screen (AID 1346981). Also: nearly all actives have a fitted effect of over 30% in size. The note with it: CellTiter-Fluor fluorescence, 17 h; series mostly up to 92.4 µM; activity change, negative = cytotoxicity: at the top concentration. The method in brief:
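Counter screen for cytotoxicity: HepG2 exposed 16 hr to compounds, then CellTiter-Fluor viability signal (fluorescence, 1 hr reagent incubation).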
For `Clc1cnc(Oc2ccc(Oc3ncc(Cl)cc3Cl)cc2)c(Cl)c1`, the Potency result is “inactive”.

With `CNC(=O)O/N=C(\SC)C(=O)N(C)C`, the Potency entry is “inactive”.

With `CC(=O)C1CCOC1=O` (stereo not given), the Potency entry is “inactive”.

As to `C/C=C/c1ccc2c(c1)OCO2`, the Potency entry was “inactive”.

`OCC(O)CCl` (stereo not given): the Potency result is “inactive”.

For `CN1C(=O)CCS(=O)(=O)C1c1ccc(Cl)cc1` (stereo not given), the Potency entry was “inactive”.

With `COC(=O)Nc1cccc(OC(=O)Nc2cccc(C)c2)c1`, the Potency result was “inactive”.

`Cc1cccc(N)c1`: the Potency entry is “inactive”.

Turning to `[N-]=[N+]=CC(=O)OC[C@H](N)C(=O)O`, the Potency entry was “inactive”.

As for `NNc1ccccc1`, the Potency result was “inactive”.

For the compound `CCCCCCCCCCCCCCCCCC(=O)O`, the Potency result was “inactive”.

For the compound `C=C(C)C(=O)OCC(CC)CCCC` (stereo not given), the Potency entry was “inactive”.

The next assay addresses Nuclear receptor subfamily 1 group I member 2 (Homo sapiens) (UniProt O75469). Description: Human pregnane X receptor (PXR) small molecule agonists, qHTS assay (AID 1346982). Also: nearly all actives have a fitted effect of over 35% in size. Also: potency is read from the fitted curve at half-maximal effect. Conditions: PXR-Luc HepG2, CYP3A4 luciferase reporter, 24 h; series mostly up to 92.4 µM; activation: at the top concentration. Put shortly:
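Luminescence (ONE-Glo, 30 min RT) after 24 hr compound exposure of PXR-Luc HepG2 cells; cells rested 5 hr post-plating in 5% charcoal-stripped FBS medium.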
Turning to `Clc1cnc(Oc2ccc(Oc3ncc(Cl)cc3Cl)cc2)c(Cl)c1`, the Potency entry was “inactive”.

`CCSC(=O)N1CCCCCC1`: the Potency entry is “inactive”.

As to `CNCC(O)c1ccc(O)cc1` (stereo not given), the “activation” value is -7.47% [at 42.5 µM] (inactive).

Regarding `CNC(=O)O/N=C(\SC)C(=O)N(C)C`, the Potency result was “inactive”.

Turning to `C=CCN=C=S`, the Potency is 55.7 µM (active) and inactive.

With `Oc1c(Br)cc(Br)cc1Br`, the Potency is 68.7 µM (active) and 61.1 µM (active) and inactive.

In the case of `CC(=O)C1CCOC1=O` (stereo not given), the Potency result is “inactive”.

As to `Nc1cccc(Cl)c1`, the Potency result was “inactive”.

`C/C=C/c1ccc2c(c1)OCO2`: the Potency entry was “inactive”.

For the compound `Nc1ncc([N+](=O)[O-])s1`, the Potency result was “inactive”.

With `COC(C)(C)CCCC(C)C/C=C/C(C)=C/C(=O)OC(C)C` (stereo not given), the Potency was 47.8 µM (active).

`OCC(O)CCl` (stereo not given): the Potency result is “inactive”.

With `CN(C)NC(=O)CCC(=O)O`, the Potency entry is “inactive”.

For the compound `Cc1ccccc1N`, the Potency result was “inactive and 54.5 µM (active)”.

Turning to `Cc1cc(Cl)ccc1OC(C)C(=O)O` (stereo not given), the Potency entry was “inactive”.

Turning to `C[C@]12CC[C@H](O)CC1=CC[C@@H]1[C@@H]2CC[C@]2(C)C(=O)CC[C@@H]12`, the Potency was 54.5 µM (active) and 48.6 µM (active) and inactive.

As to `CN1C(=O)CCS(=O)(=O)C1c1ccc(Cl)cc1` (stereo not given), the Potency result is “inactive”.

With `COC(=O)Nc1cccc(OC(=O)Nc2cccc(C)c2)c1`, the Potency is 10.9 µM (active).

For `C[C@H]1C(=O)O[C@@H]2CCN3CC=C(COC(=O)[C@](C)(O)[C@]1(C)O)[C@H]23`, the Potency entry is “inactive”.

For the compound `O=C(O)C1C(C(=O)O)C2(Cl)C(Cl)=C(Cl)C1(Cl)C2(Cl)Cl` (stereo not given), the Potency result was “inactive”.

Take `Cc1cccc(N)c1`: the Potency was 54.6 µM (active) and inactive.

For `[N-]=[N+]=CC(=O)OC[C@H](N)C(=O)O`, the Potency result is “inactive”.

Consider `Cc1ccc(N)cc1`, for which the Potency is 4.35 µM (active) and 29.6 µM (active) and 27.3 µM (active).

For `COP(=S)(OC)SCN1C(=O)c2ccccc2C1=O`, the Potency entry is “inactive”.

Take `O=[N+]([O-])c1cc([As](=O)(O)O)ccc1O`: the Potency entry was “inactive”.

On to `NNc1ccccc1`, for which the Potency was 61 µM (active) and inactive.

Turning to `CCCCCCCCCCCCCCCCCC(=O)O`, the Potency is 30.4 µM (active) and inactive.

Consider `C=C(C)C(=O)OCC(CC)CCCC` (stereo not given), for which the Potency result is “inactive”.

For the compound `CC[N+](=O)[O-]`, the Potency result was “inactive”.

A further assay concerns the target Nuclear receptor subfamily 1 group I member 2 (Rattus norvegicus) (UniProt Q9R1A7). Description: Rat pregnane X receptor (rPXR) activation by small molecules, qHTS assay (AID 1346983). Also: nearly all actives have a fitted effect of over 20% in size. Also: potency is read from the fitted curve at half-maximal effect. The note with it: rPXR luciferase reporter cells, One-Glo luminescence, 24 h; max activation: stronger effect = higher value. Put shortly:
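Cell-based rPXR luciferase reporter assay, 2,000 cells per well, rested 5hr at 37 C before compound addition in DMSO, then 24 hr at 37 C. One-Glo reagent was added and luminescence read after 30 min at room temperature.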
Regarding `CNCC(O)c1ccc(O)cc1` (stereo not given), the max activation was -2.53% (inactive).

For the compound `C=CCN=C=S`, the max activation was 0.185% (inactive).

Take `Oc1c(Br)cc(Br)cc1Br`: the max activation was -2.81% (inactive).

Consider `COC(C)(C)CCCC(C)C/C=C/C(C)=C/C(=O)OC(C)C` (stereo not given), for which the max activation is -0.367% (inactive).

With `C[C@]12CC[C@H](O)CC1=CC[C@@H]1[C@@H]2CC[C@]2(C)C(=O)CC[C@@H]12`, the max activation was -3.38% (inactive).

As for `C[C@H]1C(=O)O[C@@H]2CCN3CC=C(COC(=O)[C@](C)(O)[C@]1(C)O)[C@H]23`, the max activation is -2.06% (inactive).

Turning to `Oc1ccc(Cl)cc1`, the max activation is 1.52% (inactive).

On to `COP(=S)(OC)SCN1C(=O)c2ccccc2C1=O`, for which the max activation was -1.79% (inactive).

With `O=[N+]([O-])c1cc([As](=O)(O)O)ccc1O`, the Potency was 12.6 µM (active).

`NNc1ccccc1`: the max activation is -1.33% (inactive).

Another assay has as its target Nuclear receptor subfamily 1 group I member 2 (Homo sapiens) (UniProt O75469). Description: CYP3A4 induction through human pregnane X receptor (PXR) by small molecules, qHTS assay (AID 1346984). Also: nearly all actives have a fitted effect of over 40% in size. The note with it: DPX-2 HepG2 PXR, CYP3A4-luciferin luminescence, 24 h; series mostly up to 46.1 µM; activation: at the top concentration. The method in brief:
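DPX-2 reporter cells; 24h cpd, 37C; Luciferin-IPA 3uM final x3h; One-Glo 30 min RT; lumi read.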
Consider `CNCC(O)c1ccc(O)cc1` (stereo not given), for which the “activation” value is 1.33% [at 20.6 µM] (inactive).

`C=CCN=C=S`: the “activation” value was 1.2% (inactive).

On to `Oc1c(Br)cc(Br)cc1Br`, for which the “activation” value was 3.71% (inactive).

For the compound `COC(C)(C)CCCC(C)C/C=C/C(C)=C/C(=O)OC(C)C` (stereo not given), the “activation” value was 15.3% (inactive).

With `C[C@]12CC[C@H](O)CC1=CC[C@@H]1[C@@H]2CC[C@]2(C)C(=O)CC[C@@H]12`, the “activation” value was 18.3% (inactive).

Take `C[C@H]1C(=O)O[C@@H]2CCN3CC=C(COC(=O)[C@](C)(O)[C@]1(C)O)[C@H]23`: the “activation” value is 0.114% (inactive).

As for `COP(=S)(OC)SCN1C(=O)c2ccccc2C1=O`, the “activation” value was -5.22% (inactive).

Consider `O=[N+]([O-])c1cc([As](=O)(O)O)ccc1O`, for which the “activation” value was -1.09% [at 20.6 µM] (inactive).

Take `CCCCCCCCCCCCCCCCCC(=O)O`: the “activation” value is -0.79% (inactive).

The next assay shares this target. Description: Human pregnane X receptor (PXR) activation by small molecules, qHTS assay (AID 1346985). Also: nearly all actives have a fitted effect of over 40% in size. Also: potency is read from the fitted curve at half-maximal effect. The note with it: DPX-2 HepG2 CYP3A4-luciferase, 24 h; series mostly up to 38.3 µM; activation: at the top concentration. Put shortly: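 DPX-2 cells (HepG2 co-transfected with a PXR response element and a CYP3A4-promoter luciferase construct) were seeded at 2,000 per well, rested 5 hr at 37C, then exposed to DMSO-dissolved compounds for 24 hr. Activation was read as luciferase luminescence.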
For the compound `CNCC(O)c1ccc(O)cc1` (stereo not given), the “activation” value is 4.58% [at 17.1 µM] (inactive).

As to `C=CCN=C=S`, the “activation” value is 11.9% (inactive).

`Oc1c(Br)cc(Br)cc1Br`: the “activation” value is -5.74% (inactive).

Take `COC(C)(C)CCCC(C)C/C=C/C(C)=C/C(=O)OC(C)C` (stereo not given): the Potency is 11.2 µM (active).

Regarding `C[C@]12CC[C@H](O)CC1=CC[C@@H]1[C@@H]2CC[C@]2(C)C(=O)CC[C@@H]12`, the “activation” value was 23.9% (inactive).

On to `C[C@H]1C(=O)O[C@@H]2CCN3CC=C(COC(=O)[C@](C)(O)[C@]1(C)O)[C@H]23`, for which the “activation” value is 1.55% (inactive).

Consider `COP(=S)(OC)SCN1C(=O)c2ccccc2C1=O`, for which the “activation” value was 0.912% (inactive).

On to `O=[N+]([O-])c1cc([As](=O)(O)O)ccc1O`, for which the “activation” value is 0.652% [at 17.1 µM] (inactive).

As for `NNc1ccccc1`, the “activation” value is -3.06% (inactive).

Turning to `CCCCCCCCCCCCCCCCCC(=O)O`, the “activation” value is 2.2% (inactive).

Values taken from PubChem BioAssay (Tox21).
